Hits are enriched below; roughly 12% of the tested compounds scored in any of these assays.
Shiga toxin inh: blocks Shiga toxin action in Vero cells. Vero cells, Shiga toxin protein synthesis inhibition reporter. inhibition, % at 38.7 µM. 290,000 tested, 9.2% active; in the data active = inhibition mostly above about 28%, no sharp cut-off; inactive = mostly below about 43%; note: 0% is about no effect
CHX counter: affects cycloheximide protein synthesis inhibition readout, counter-screen | cell reporter, cycloheximide protein synthesis inhibition counterscreen | 300,000 tested, 12% active | max response, %; in the data active = max response mostly above about 13%, no sharp cut-off; inactive = mostly below about 14%; note: read at 38.3 µM for the half of the compounds with a filed dose; 0% is about no effect
FMDV inh: blocks foot and mouth disease virus; FMDV antiviral cell-based qHTS; Potency, µM (titrated, usually from 57.9 µM), for the others: at the highest dose activity change, negative = inhibition, most hits filed as inhibitors; 410,000 tested, 1.2% active; calls by dose curve; tested in HEK293T cells; note: read-out not given here; potency is the fitted concentration of half-maximal effect; % is set by controls: 0 for no effect and ±100 for the full control effect; nearly all actives have a fitted effect of over 45% in size
Sm TGR block: blocks Schistosoma mansoni thioredoxin glutathione reductase; Q962Y6; purified TGR, DTNB reduction, TNB absorbance 405 nm; Potency, µM (top dose mostly 114 µM), for the others: top-dose activity change, negative = inhibition, actives largely listed as inhibitors; 360,000 tested, 3% active; AID 485364; active = well fitted inhibition curve with a large enough effect; inconclusive = small, poorly fitted or top-dose-only effect; inactive = no such curve, though single readings can be large or run the other way; note: potency is the fitted concentration of half-maximal effect; % is set by controls: 0 for no effect and ±100 for the full control effect; nearly all actives have a fitted effect of over 60% in size
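TGR 20 nM + NADPH 100 uM (dispensed conc.), cpd preinc 15 min RT; start with NADPH (500 uM addition) then DTNB (15 mM addition). Kinetic TNB absorbance, 405 nm filter. Four-parameter Hill fit across titration.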
Starred values were filed as active, the others as inactive.

`Cc1ccc2nc(-c3ccc(O)c(O)c3)cn2c1` gave CHX counter -8, FMDV inh 13µM* and Sm TGR block inconclusive.
`O=c1cc(-c2cccc(F)c2)[nH]c2ccccc12` gave Shiga toxin inh -22, CHX counter 5, FMDV inh -9% and Sm TGR block -8%.
For CCC(CC)=NNC(=O)c1ccccc1OCc1ccc(F)cc1 the results were Shiga toxin inh -3, CHX counter 6, FMDV inh -21% and Sm TGR block -1%.
`CCOCCCNc1ncnc2c1[nH]c1ccccc12` gave Shiga toxin inh -2, CHX counter 13*, FMDV inh inconclusive and Sm TGR block 10%.
`O=C(NN=C(Cc1ccccc1)Cc1ccccc1)c1ccccc1F` gave Shiga toxin inh 91*, CHX counter 38*, FMDV inh 40% and Sm TGR block -9%.
For O=C(CCn1nnc2ccccc21)N1CCN(c2ccccc2)CC1 the results were Shiga toxin inh 78*, CHX counter 27, FMDV inh 42% and Sm TGR block -22%.
Screening Cc1occc1-c1nnc(SCCCC(=O)c2ccc(F)cc2)n1C returned Shiga toxin inh 23, CHX counter -2, FMDV inh inconclusive and Sm TGR block -2%.
For COCCn1cnc2c(c1=O)c1nc3ccccc3nc1n2/N=C/c1cccc(OC)c1 the results were Shiga toxin inh 30, CHX counter 4, FMDV inh 28µM* and Sm TGR block 1%.
COc1cc(C2N(c3ccccc3)CCN2c2ccccc2)ccc1OC(C)=O was read as Shiga toxin inh 56, CHX counter 47*, FMDV inh -12% and Sm TGR block -4%.
For Cc1ccc(S(=O)(=O)N2CCN(C)CC2c2ccccc2)cc1 (stereo not given) the results were FMDV inh -6% and Sm TGR block 4%.
`O=C(CCCCCn1c(=S)[nH]c2ccc(N3CCOCC3)cc2c1=O)NCc1ccc(Cl)cc1` gave Shiga toxin inh -2, CHX counter 8, FMDV inh inconclusive and Sm TGR block -12%.
Screening O=C(NCc1ccccc1)[C@]1(C(F)(F)F)C[C@H](CCCO)CCCO1 returned Shiga toxin inh 2 and CHX counter -1.
For O=C(Nc1ccc2ccccc2c1)c1cc(F)c(F)cc1Cl the results were Shiga toxin inh 110*, CHX counter 47*, FMDV inh 31% and Sm TGR block 8%.
Screening Cc1ccc(C(=O)O/N=C(\N)Cc2ccc([N+](=O)[O-])cc2)c(Cl)c1 returned Shiga toxin inh 42, CHX counter 9.8*, FMDV inh inconclusive and Sm TGR block 0%.
For COc1cccc(/C=N/NC(=O)C[n+]2ccccc2)c1O the results were Shiga toxin inh -1, CHX counter -1, FMDV inh -2% and Sm TGR block 10%.
CNC(=O)c1ccc(Nc2nnc(-c3ccc(C)c(S(=O)(=O)N4CCOCC4)c3)c3ccccc23)cc1 was read as FMDV inh -30% and Sm TGR block 4%.
For O=C(c1cnc2c(c1)COc1ccccc1-2)c1ccccc1O the results were FMDV inh 22% and Sm TGR block 5%.
`COc1ccc(C(C)=O)cc1COc1cccc2cccnc12` gave CHX counter -4, FMDV inh 14% and Sm TGR block inconclusive.
`O=C(O)CN1C(=O)/C(=C\c2cccc(OCc3ccc(Cl)cc3Cl)c2)SC1=S` gave Shiga toxin inh 68*, CHX counter 22*, FMDV inh 3% and Sm TGR block -25%.
For COc1ccc(/C=N/NC(=S)SC)cc1OC the results were Shiga toxin inh 22, CHX counter 18*, FMDV inh 28% and Sm TGR block 9%.
Screening COc1cc(OC)c(N(C)S(=O)(=O)c2cccc(C(=O)OCC(=O)N(C)Cc3ccccc3)c2)cc1Cl returned FMDV inh -3%.
`Cc1ccc(C(=O)Nc2cccc(C(=O)N/N=C/c3ccc(F)cc3)c2)cc1` gave Shiga toxin inh 58*, CHX counter 27*, FMDV inh 8% and Sm TGR block 0%.
For CC(=O)Nc1ccc(/C=N/N2C(C)CCCC2C)cc1 (stereo not given) the results were Shiga toxin inh 22, CHX counter 16*, FMDV inh 47% and Sm TGR block 0%.
`C[C@@H](C(=O)Nc1ccc(SC(F)F)cc1)N1C(=O)C2CCCCC2C1=O` (stereo not given in full) gave FMDV inh -1%.
O=C(NC1(C(F)(F)F)Oc2ccccc2O1)N1CCCC1 was read as Shiga toxin inh 18, CHX counter -2, FMDV inh -16% and Sm TGR block 40µM*.

Bioassay records as filed in PubChem BioAssay.
